Measured values: PubChem BioAssay

The molecules below were run on Human papillomavirus type 1a protein E7 (residues 44-93) (assay: HPV1a E7 fragment binders on microarrays, primary screen, biochemical, small-molecule microarray, residues 44-93, 635 nm fluorescence (AID 1108;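 note: E7 fragment applied at 1 µg/mL in TBST for 1 h at 4 C; score combines spot fluorescence with its signal to noise ratio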)). Details: small-molecule microarray binding, fluorescence 635 nm; higher = more signal.

In order of rising composite z-score:
1. CC(C)C(CO)N1C(=O)[C@@H]2[C@H]3C(=O)OCC=C[C@H]3OC23C=CCN(C(C)(C)C)C(=O)[C@@H]13 (stereo not given in full)  -1.27
2. C=C(COC)C(=O)CC[C@@H](OC(=O)c1cccnc1)c1ccccc1OCCO  -1.05
3. NC(=O)[C@@H]1[C@H]2C(=O)O[C@H](c3ccccc3)[C@H](c3ccccc3)N2[C@H](c2ccc(OCCO)cc2)[C@@]12C(=O)Nc1ccc(C#CCCO)cc12  -1.04
4. Cc1cccc([C@H]2C[C@H]3C(Br)=C[C@@H]2C(=O)[C@]32CO2)c1  -0.97
5. C[C@]1(C(=O)O)c2ccccc2C(=O)N(Cc2ccc(OC(F)(F)F)cc2)[C@H]1c1ccc(CO)cc1  -0.829
6. CC(C)C[C@@H]1NC(=O)[C@@]23C(=O)N[C@@H](Cc4ccccc4)C2[C@H](C)[C@@]2(C)O[C@H]2C3/C=C/C/C=C\CNC(=O)[C@@H](C)NC1=O (stereo not given in full)  -0.702
7. C=C(COC)C(=O)CC[C@H](OC(=O)c1cccnc1)c1ccc(CO)o1  -0.132
8. CCCNC(=O)[C@@]1(Sc2ccc(C)cc2)CC(=O)N(C2CCCCC2)[C@@H]1c1ccc(CO)cc1I  0.0411
9. CC(C)CNC(=O)[C@@]1(c2ccc([N+](=O)[O-])cc2)CC(=O)N(C2CCCCC2)[C@@H]1c1ccc(CO)cc1  0.292
10. C=CCC(OC(C)=O)[C@@H]1[C@@H](N(Cc2ccc(-c3cccc(C(F)(F)F)c3)o2)C(=O)c2cccc3ccccc23)c2cc(OCCCO)ccc2N1C(=O)Cc1ccc(OC)cc1 (stereo not given in full)  0.328
11. CCCCCCCCCCC(O)C1C=CC2C(=O)N(c3ccccc3)C(=O)C2N1Nc1ccccc1F (stereo not given)  0.648
12. CCOC(=O)C1=CCN(S(=O)(=O)c2ccc(C)cc2)C1c1ccccc1 (stereo not given)  0.666
13. C=C(CCCC)C(=O)CC[C@@H](OC(=O)c1cccnc1)c1ccc(OCCO)cc1  0.849
14. COC(=O)[C@@]1(Cc2ccc(OC)cc2)[C@H]2c3cc(C(=O)N4CCCC4)n(Cc4ccc(S(C)(=O)=O)cc4)c3C[C@H]2CN1C(=O)c1ccccc1  0.918
15. Cc1ccc(S[C@]2(C(=O)NC(C)C)CC(=O)N(Cc3ccccc3Cl)[C@@H]2c2ccc(CO)cc2)cc1  0.949
16. CC(C)=CCCC(C)=CC(O)C1C=CC2C(=O)N(c3ccccc3)C(=O)C2N1Nc1ccccc1F (stereo not given)  0.961
17. O=C1C2C=CC(C(O)c3cc(C(F)(F)F)cc(C(F)(F)F)c3)N(Nc3ccccc3F)C2C(=O)N1c1ccccc1 (stereo not given)  0.962
18. CO[C@H]1O[C@H](CO)[C@@H](OC(=O)Nc2ccc(C#N)cc2)[C@@H]2OC(=O)[C@H](Cc3cccc(Br)c3)C/C=C/C[C@@H](Cc3cccc(Br)c3)C(=O)O[C@@H]12  1.02
19. C=C(/C(=C/C[C@@H](OC(=O)c1ccncc1)c1cccc(OCCO)c1)c1cnc2ccccc2c1)C(C)C  1.08
20. CCCCNC(=O)c1ccc(C#C[Si](C(C)C)(C(C)C)C(C)C)c(OC(C)=O)c1  1.09
21. COc1cc2c(cc1OC)CN(C(=O)[C@@H]1[C@H]3C(=O)O[C@H](c4ccccc4)[C@H](c4ccccc4)N3[C@H](c3ccc(O)cc3)[C@@]13C(=O)Nc1ccc(C#CCCO)cc13)CC2  1.12
22. COCCOC(=O)N1C(=O)[C@@]2(c3ccccc31)[C@H](c1ccccc1OCCO)N1[C@H](c3ccccc3)[C@H](c3ccccc3)OC(=O)[C@H]1[C@@H]2C(N)=O  1.19
23. CN1C(=O)[C@@]2(Cc3ccccc3)N=C(c3ccc(OCCCO)cc3)O[C@H]2c2ccccc21  1.3
24. COCCOC(=O)N1C(=O)[C@@]2(c3cc(C#CCC(C(=O)OC)C(=O)OC)ccc31)[C@H](c1ccc(O)cc1)N1[C@H](c3ccccc3)[C@H](c3ccccc3)OC(=O)[C@H]1[C@@H]2C(=O)NC[C@H](O)c1ccccc1  1.33
25. COCCOC(=O)N1C(=O)[C@@]2(c3cc(C#Cc4ccc(OC)cc4)ccc31)[C@H](c1ccc(OCCO)cc1)N1[C@H](c3ccccc3)[C@H](c3ccccc3)OC(=O)[C@H]1[C@@H]2C(=O)Nc1nc2ccccc2s1  1.34
26. [N-]=[N+]=Nc1ccccc1C[C@]1(C(=O)O)N=C(c2ccc(OCCCO)cc2)O[C@H]1c1ccccc1  1.36
27. CCCC=C(CCC)[C@@H](NC(=O)CCc1ccccc1)c1ccc(C(F)(F)F)cc1  1.36
28. COCCOC(=O)N1C(=O)[C@@]2(c3cc(C#CC4(O)CCCCCC4)ccc31)[C@H](C(=O)N1CCN(c3ncccn3)CC1)[C@H]1C(=O)O[C@H](c3ccccc3)[C@H](c3ccccc3)N1[C@@H]2c1ccccc1OCCO  1.37
29. COCCOC(=O)N1C(=O)[C@@]2(c3cc(C#CCC(C(=O)OC)C(=O)OC)ccc31)[C@H](C(=O)NC[C@H](O)c1ccccc1)[C@H]1C(=O)O[C@H](c3ccccc3)[C@H](c3ccccc3)N1[C@@H]2c1ccc(O)cc1  1.37
30. COc1ccc(C(O)C2C=CC3C(=O)N(c4ccccc4)C(=O)C3N2Nc2ccc(C(C)C)cc2)c2ccccc12 (stereo not given)  1.39
31. CC(C)[C@H]1NC(=O)[C@@]23C(=O)N[C@@H](Cc4ccccc4)C2[C@H](C)[C@@]2(C)O[C@H]2C3/C=C/CCC/C=C/CNC(=O)[C@H](Cc2ccccc2)NC1=O (stereo not given in full)  1.41
32. C=C(/C(=C/C[C@H](OC(=O)c1ccncc1)c1ccccc1OCCO)c1cnc2ccccc2c1)C(C)C  1.41
33. COc1cc(NN2C(C(O)c3cc(OC)c(OC)c(OC)c3)C=CC3C(=O)N(c4ccccc4)C(=O)C32)cc(OC)c1OC (stereo not given)  1.41
34. COc1cc(NN2C(C(O)C3CCCCC3)C=CC3C(=O)N(C)C(=O)C32)cc(OC)c1OC (stereo not given)  1.44
35. COC(=O)[C@@]1(Cc2ccccc2)[C@H]2c3cc(C(=O)N4CCCC4)n(CCSCCO)c3C[C@H]2CN1C(=O)c1ccccc1  1.45
